Values joined by “and” are separate entries in the source; they are usually repeats but may differ in a detail not shown here. Identical values can stand only once. Inconclusive results are not listed. Active and inactive are the calls of the source. Unless noted, calls come from the whole dose curve; as a rule, active = well fitted curve in the direction sought with a large enough effect; inconclusive = small, poorly fitted or top-dose-only effect, or another doubt; inactive = no such curve, though single readings can be large; an effect the other way counts as inactive or inconclusive.
Assays:
[1] = target: Cellular tumor antigen p53 (Homo sapiens) (UniProt P04637); assay: Primary qHTS for small molecule compounds that upregulate eGFP-tagged delta133p53alpha (in N-terminal) cells. (AID 2060322); conditions: NCI-H358 eGFP-delta133p53alpha fluorescence, 24 h; activation: hits give high values;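 note: cells pre-induced with doxycycline then dosed without doxycycline; series mostly up to about 56 µM; 0% = DMSO vehicle and 100% = reference activator; nearly all actives have a fitted effect of over 75% in size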
Cellular tumor antigen p53 (Homo sapiens), sequence (P04637 whole entry, looked up): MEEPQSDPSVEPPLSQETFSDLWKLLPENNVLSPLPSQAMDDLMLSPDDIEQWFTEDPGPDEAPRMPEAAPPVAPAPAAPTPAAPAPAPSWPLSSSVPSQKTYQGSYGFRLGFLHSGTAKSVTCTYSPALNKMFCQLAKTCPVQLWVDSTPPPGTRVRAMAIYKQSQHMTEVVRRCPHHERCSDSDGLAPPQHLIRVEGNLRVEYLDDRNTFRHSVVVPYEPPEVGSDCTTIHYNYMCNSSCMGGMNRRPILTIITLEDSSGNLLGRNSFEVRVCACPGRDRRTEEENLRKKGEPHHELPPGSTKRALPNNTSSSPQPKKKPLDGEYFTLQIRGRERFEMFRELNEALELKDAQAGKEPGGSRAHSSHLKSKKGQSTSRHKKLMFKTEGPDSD
Summary of the method: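 NCI-H358 cells pre-induced 24 h with 10 ng/ml doxycycline for eGFP-delta133p53alpha, plated dox-free and exposed 24 h at 37C to titrated compounds. Fixed, Hoechst-stained; gated GFP peak intensity by laser scanning cytometry, normalized to DMSO (0%) and 57.5 uM 5-azacytidine (100%).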

[2] = target: Aldehyde dehydrogenase, mitochondrial (Homo sapiens) (UniProt P05091); assay: qHTS for Inhibitors of the Aldehyde Dehydrogenase Family (ALDH2) Validation screens (AID 2061302; active = well fitted inhibition curve with a large enough effect; title and protocol of this record describe different tests;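 note: plate controls were DMSO vehicle for no effect and maximal DPI positive control response for full effect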)
[3] = target: Retinaldehyde dehydrogenase 3 (Homo sapiens) (UniProt P47895); assay: qHTS for Inhibitors of the Aldehyde Dehydrogenase Family (ALDH1A3) Validation screen (AID 2061312); note: % is set by controls: 0 for no effect and ±100 for the full control effect; nearly all actives have a fitted effect of over 45% in size
[4] = BET inhibitor-based combinations targeting novel dependencies in MECOM-rearranged (r) AML: SET-2 cell line (AID 2202231); conditions: SET-2 AML cells viability, CellTiter-Glo luminescence, 48 h; viability: hits give low values, series mostly up to about 46 µM;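 note: plate controls were DMSO treated cells for no effect and wells without cells for full effect; nearly all actives have a fitted effect of over 35% in size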
Summary of the method: (§1)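 Luminescent ATP readout (CellTiter-Glo) after 48 hr drug exposure gives viability. Curves span 11 concentrations and are normalized to DMSO and empty wells. Activity is reported as area under the curve and its Z-transform within each cell line.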

[5] = BET inhibitor-based combinations targeting novel dependencies in MECOM-rearranged (r) AML: MV-4-11 cell line (AID 2202233);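 note: plate controls were DMSO for no effect and blank wells for full effect; nearly all actives have a fitted effect of over 45% in size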
Summary of the method: (§2)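 Luminescent ATP readout (CellTiter-Glo, 15 min at room temperature) after 48 hr drug exposure gave viability. Dose-response curves, normalized to DMSO and empty-well controls, were summarized as area under the curve and its mean-centred Z-score.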

[6] = BET inhibitor-based combinations targeting novel dependencies in MECOM-rearranged (r) AML: HNT-34 cell line (AID 2202234);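 note: plate controls were vehicle wells for no effect and cell-free wells for full effect; nearly all actives have a fitted effect of over 35% in size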
Summary of the method: as §2

[7] = BET inhibitor-based combinations targeting novel dependencies in MECOM-rearranged (r) AML: AML-191 cell line (AID 2202236; note: nearly all actives have a fitted effect of over 35% in size; note: potency is the fitted concentration of half-maximal effect)
Summary of the method: as §1

[8] = BET inhibitor-based combinations targeting novel dependencies in MECOM-rearranged (r) AML: AML-194 cell line (AID 2202237; note: nearly all actives have a fitted effect of over 40% in size; note: potency is the fitted concentration of half-maximal effect)
Summary of the method: as §1

[9] = BET inhibitor-based combinations targeting novel dependencies in MECOM-rearranged (r) AML: UCSD-AML1 cell line (AID 2202235); note: potency is the fitted concentration of half-maximal effect; nearly all actives have a fitted effect of over 40% in size
Summary of the method: as §2

COc1ccc(C(=O)N2CCCC2=O)cc1
inactive: activation [1] 27.7% and -18.6% and -9.06% | Potency [2] | Potency [3] | viability [4] 119% | Potency [5] | Potency [6] | Potency [7] | Potency [8]

CCCN(CCC)C1CCc2ccc(O)cc2C1 (centres undefined)
inactive: activation [1] -10.8% | Potency [2] | Potency [3]

COc1cc(C(O)CN)ccc1O (centres undefined)
inactive: activation [1] -24.3% | Potency [2] | Potency [3]

CNCCc1c[nH]c2ccc(O)cc12
inactive: activation [1] -26.4% | Potency [2] | Potency [3]

CC(CCc1ccccc1)NC(C)C(O)c1ccc(O)cc1 (centres undefined)
inactive: activation [1] -7.34% and 8.98% | Potency [2] | Potency [3]

CC(=O)NBr
inactive: activation [1] -8.24% | Potency [2] | Potency [3]

C#CCOC(=O)C1=CCCN(C)C1
inactive: activation [1] -28.1% | Potency [2] | Potency [3]

CCCN1CCC[C@H](c2cccc(O)c2)C1
inactive: activation [1] 4.78% | Potency [2] | Potency [3]

CN[C@@H]1C[C@@H](c2ccc(Cl)c(Cl)c2)c2ccccc21
inactive: activation [1] -33.4% | Potency [2] | Potency [3]

Cn1c(CCCC(=O)O)nc2cc(N(CCCl)CCCl)ccc21
inactive: activation [1] 27.7% and 5.11% and -16.6% | Potency [2] | viability [4] 78.5%
active: Potency [9] 18.6 µM | Potency [7] 16.6 µM | Potency [8] 20.9 µM

CCCN(CCC)[C@@H]1CCc2ccc(O)cc2C1
inactive: activation [1] -24.8% | Potency [2] | Potency [3]

CC(=O)[C@H]1CC[C@H]2[C@@H]3CC[C@H]4C[C@](C)(O)CC[C@]4(C)[C@H]3CC[C@]12C
inactive: activation [1] -8.47% and -37.3% | Potency [2] | Potency [3]

From PubChem BioAssay (NCATS)
